# High-throughput results deposited in PubChem by University of Kansas High Throughput Screening Laboratory.
# mHTT CaM bind: mHTT-calmodulin interaction abrogation | P42858 | AlphaScreen His-mHTT/GST-CaM binding, luminescence | inhibition, % at 15 µM | 3.6% of 190,000 active;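 further: 0% = both proteins with DMSO and 100% = one protein alone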
# Target sequence (P42858 whole entry, looked up, stated change not applied): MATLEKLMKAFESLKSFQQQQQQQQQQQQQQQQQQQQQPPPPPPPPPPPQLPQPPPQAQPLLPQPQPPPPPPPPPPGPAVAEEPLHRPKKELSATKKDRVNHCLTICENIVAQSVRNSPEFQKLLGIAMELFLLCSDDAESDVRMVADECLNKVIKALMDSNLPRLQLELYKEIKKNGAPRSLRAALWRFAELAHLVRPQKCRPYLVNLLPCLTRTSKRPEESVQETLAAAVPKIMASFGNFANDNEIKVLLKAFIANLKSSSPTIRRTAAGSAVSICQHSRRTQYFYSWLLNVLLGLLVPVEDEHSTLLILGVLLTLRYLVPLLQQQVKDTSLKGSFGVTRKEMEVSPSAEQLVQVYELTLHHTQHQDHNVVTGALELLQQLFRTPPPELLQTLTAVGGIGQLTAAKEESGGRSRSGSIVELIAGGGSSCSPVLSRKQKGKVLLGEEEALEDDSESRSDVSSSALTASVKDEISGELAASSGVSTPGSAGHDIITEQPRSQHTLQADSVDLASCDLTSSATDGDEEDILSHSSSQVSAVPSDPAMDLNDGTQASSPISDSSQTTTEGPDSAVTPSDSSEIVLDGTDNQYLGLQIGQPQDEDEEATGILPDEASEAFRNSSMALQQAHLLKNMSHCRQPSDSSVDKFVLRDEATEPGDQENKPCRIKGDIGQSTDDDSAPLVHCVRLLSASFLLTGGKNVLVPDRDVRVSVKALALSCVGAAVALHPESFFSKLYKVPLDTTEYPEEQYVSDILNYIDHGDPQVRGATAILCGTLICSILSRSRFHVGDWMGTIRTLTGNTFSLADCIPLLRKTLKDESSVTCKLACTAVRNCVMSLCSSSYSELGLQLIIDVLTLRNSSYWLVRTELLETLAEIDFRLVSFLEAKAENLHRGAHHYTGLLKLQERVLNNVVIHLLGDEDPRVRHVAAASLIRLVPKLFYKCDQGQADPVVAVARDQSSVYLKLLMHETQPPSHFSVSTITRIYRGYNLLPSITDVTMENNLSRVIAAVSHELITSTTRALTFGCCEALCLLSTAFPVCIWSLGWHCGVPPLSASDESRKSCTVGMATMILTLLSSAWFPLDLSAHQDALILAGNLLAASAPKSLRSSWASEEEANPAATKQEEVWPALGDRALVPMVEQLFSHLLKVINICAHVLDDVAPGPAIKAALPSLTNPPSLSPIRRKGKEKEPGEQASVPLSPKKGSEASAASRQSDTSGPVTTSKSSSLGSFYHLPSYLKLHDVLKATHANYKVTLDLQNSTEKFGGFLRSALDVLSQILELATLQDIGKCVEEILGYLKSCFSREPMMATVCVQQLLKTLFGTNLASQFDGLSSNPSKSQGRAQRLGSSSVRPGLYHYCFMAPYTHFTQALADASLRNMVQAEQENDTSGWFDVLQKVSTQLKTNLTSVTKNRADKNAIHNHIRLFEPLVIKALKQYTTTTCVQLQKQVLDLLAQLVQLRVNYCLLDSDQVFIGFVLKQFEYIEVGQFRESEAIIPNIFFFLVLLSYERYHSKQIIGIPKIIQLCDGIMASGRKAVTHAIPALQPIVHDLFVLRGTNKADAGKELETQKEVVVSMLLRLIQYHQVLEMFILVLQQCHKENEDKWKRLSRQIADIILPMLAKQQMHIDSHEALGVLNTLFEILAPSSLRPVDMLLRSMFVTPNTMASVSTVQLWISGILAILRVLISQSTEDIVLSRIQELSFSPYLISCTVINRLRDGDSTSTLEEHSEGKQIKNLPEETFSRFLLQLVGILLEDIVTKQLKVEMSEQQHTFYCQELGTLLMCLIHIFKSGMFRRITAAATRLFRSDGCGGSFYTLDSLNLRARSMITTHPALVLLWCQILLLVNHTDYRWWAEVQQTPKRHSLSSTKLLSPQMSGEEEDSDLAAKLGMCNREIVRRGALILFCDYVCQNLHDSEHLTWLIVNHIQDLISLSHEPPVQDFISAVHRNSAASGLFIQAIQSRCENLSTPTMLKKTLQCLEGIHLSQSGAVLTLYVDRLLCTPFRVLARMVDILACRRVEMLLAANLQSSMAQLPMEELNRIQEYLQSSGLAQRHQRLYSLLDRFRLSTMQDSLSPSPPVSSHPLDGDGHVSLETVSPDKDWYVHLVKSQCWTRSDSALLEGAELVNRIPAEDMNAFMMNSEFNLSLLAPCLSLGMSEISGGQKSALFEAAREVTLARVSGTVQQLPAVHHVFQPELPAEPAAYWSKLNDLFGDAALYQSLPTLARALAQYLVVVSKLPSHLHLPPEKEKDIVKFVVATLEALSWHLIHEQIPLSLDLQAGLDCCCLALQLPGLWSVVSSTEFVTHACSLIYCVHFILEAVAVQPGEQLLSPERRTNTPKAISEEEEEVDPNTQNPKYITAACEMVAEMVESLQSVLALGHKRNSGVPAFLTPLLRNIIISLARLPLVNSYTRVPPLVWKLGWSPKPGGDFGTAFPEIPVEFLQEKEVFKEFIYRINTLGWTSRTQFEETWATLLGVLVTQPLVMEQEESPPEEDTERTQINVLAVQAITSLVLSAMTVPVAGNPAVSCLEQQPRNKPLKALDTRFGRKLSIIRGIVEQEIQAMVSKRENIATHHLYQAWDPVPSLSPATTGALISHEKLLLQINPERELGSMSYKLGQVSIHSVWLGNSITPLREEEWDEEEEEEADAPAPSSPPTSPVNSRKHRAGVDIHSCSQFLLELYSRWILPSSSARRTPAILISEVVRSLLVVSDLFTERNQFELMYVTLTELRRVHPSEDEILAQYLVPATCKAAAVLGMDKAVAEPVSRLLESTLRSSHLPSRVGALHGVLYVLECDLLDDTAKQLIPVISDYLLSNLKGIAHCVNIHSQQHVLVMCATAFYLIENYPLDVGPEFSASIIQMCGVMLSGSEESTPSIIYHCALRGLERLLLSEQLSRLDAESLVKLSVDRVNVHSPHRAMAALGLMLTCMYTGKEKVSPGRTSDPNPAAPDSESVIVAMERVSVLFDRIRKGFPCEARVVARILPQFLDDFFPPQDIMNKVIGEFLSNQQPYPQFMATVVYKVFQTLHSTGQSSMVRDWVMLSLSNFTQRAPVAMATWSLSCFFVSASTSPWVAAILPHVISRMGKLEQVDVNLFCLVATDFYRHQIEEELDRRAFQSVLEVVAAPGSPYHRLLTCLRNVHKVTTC
# Pf apPOL block: Pf-apPOL DNA polymerase inhibition | Recombinant Pf-apPOL, molecular beacon fluorescence, 1.5 h | inhibition, % at 10 µM | 0.25% of 210,000 active
# The depositor's hits bear a star; i = inactive; / = no result shown; + = active, no number. Sampled rows, rich in hits. Any-hit rate of the full collection: about 3.6%. No stated cut-off is given here; in the data, active means inhibition above about 50%; inactive means the rest.
SMILES,mHTT CaM bind,Pf apPOL block
Cn1nc(C(=O)NCc2ccc3c(c2)OCO3)c2c1CCN(C(=O)c1cccs1)C2,11.4,-0.3
CCOc1ccc(N2CC(c3nnc(NC(=O)c4ccc(C)cc4)o3)CC2=O)cc1 (configuration not stated),60.3*,-2.4
O=C(Cc1ccccc1F)N1CCCC(c2ccnc(Nc3ccccc3)n2)C1 (configuration not stated),85.6*,-1.9
N#C/C(=C\c1cn(Cc2ccc(Cl)cc2)c2ccccc12)c1nn(CCO)c(N)c1C#N,69.0*,-2.4
CC1=CC(C)C2(CO)COC(c3ccc4c(c3)OCO4)C1C2C (configuration not stated),14.0,9.7
COc1ccc(N=C2C(=O)Nc3ccc([N+](=O)[O-])cc32)c([N+](=O)[O-])c1,13.0,-1.8
CS(=O)(=O)N(Cc1ccccc1Cl)c1ccc(C(N)=O)cc1,-5.0,-4.1
O=C1C(=Cc2ccc(Br)cc2)Oc2c1ccc1c2CN(Cc2cccnc2)CO1,83.2*,-31.4
Cn1cc2c3c(cccc31)CN(C(=O)Cc1ccc(Cl)cc1)CC2,26.9,-1.1
COc1cccc(C2=N/C(=C\c3ccco3)C(=O)O2)c1,4.0,61.4*
CN(CC(=O)N1CCN(c2ccc(F)cc2)CC1)S(=O)(=O)c1ccc(Cl)cc1,11.7,-3.8
O=C(c1ccccc1)N1CCCC(c2ccnc(-c3ccc(F)cc3)n2)C1 (configuration not stated),12.8,-4.3
CC(C)=CCc1c(O)cc(O)c2c1OC(c1ccccc1)CC2=O (configuration not stated),51.0*,-2.0
Cc1ccc(Cl)c2c1C(=O)c1ccccc1C2=O,49.0,0.5
Cc1ccc(C2=C(c3ccccc3)C(=O)C(c3ccccc3)=C2c2ccc(Cl)cc2)cc1,/,-4.2
COc1ccc(NS(C)(=O)=O)cc1,-11.9,5.3
CC(C)c1nnc(C2CCN(C(=O)c3cnc4ccccc4n3)CC2)o1,100.1*,-7.1
C#Cc1cccc(NC(=O)CSc2nnc(-c3ccc(C(F)(F)F)cn3)o2)c1,/,-3.5
CC(=O)Nc1ccc(-c2noc(C3CCCN(C(=O)c4ccc(C(C)(C)C)cc4)C3)n2)cc1 (configuration not stated),-1.3,-6.8
CC(C)(C)c1ccc(N2C(=O)CC(c3ccccc3)C2=O)cc1 (configuration not stated),/,1.9
O=C(Nc1ccc2c(c1)OCCO2)C1CCCO1 (configuration not stated),-6.8,0.3
CCOc1ccc(NC(=O)C2CCCN(c3nnc4ccccn34)C2)cc1 (configuration not stated),5.3,-4.0
O=C(CSc1ccc(-c2cccnc2)nn1)Nc1ccc2c(c1)OCO2,-4.1,3.5
O=C(Nc1cc(Cl)cc(Cl)c1)c1cc(S(=O)(=O)NCCc2ccccc2)ccc1F,49.0,-7.9
CCNC(=O)C1CCc2sc(C(=O)N3CCCC3)cc2C1 (configuration not stated),-3.3,-0.4
SMILES,mHTT CaM bind,Pf apPOL block
COc1ccccc1CNS(=O)(=O)c1ccc2[nH]c3c(c2c1)CCCC3,64.0*,-1.4
N#Cc1ccc(N=Cc2cc(I)cc(I)c2O)cc1,53.0*,-0.5
COc1ccc(-n2nc(C(=O)NCC(=O)N(C)Cc3ccccc3)c3ccccc3c2=O)cc1,66.0*,0.3
COc1ccccc1C1CC(c2ccc(C)c(C)c2)=NN1C(=O)CN(C)C(C)=O (configuration not stated),65.6*,-4.9
Cc1noc(-c2nn(C)c3c2CN(C(=O)c2ccc(Cl)s2)CC3)n1,-4.5,-0.1
COCCNC(=O)C1CCCc2c1[nH]c1ccccc21 (configuration not stated),11.8,2.0
Cc1cc2[nH]c(C(=O)Nc3cccc(F)c3C)c(CN3CCOCC3)c2s1,12.1,10.7
CCOc1ccc(CCNC(=O)C2CC(=O)N(CCc3ccccc3)C2)cc1OCC (configuration not stated),-0.1,10.3
CCOC(=O)NNC(=S)Nc1c(C)cccc1C,/,4.8
CN1c2cc(C(=O)N3CCc4ccccc4C3)ccc2C(=O)N2CCCCC21 (configuration not stated),93.3*,-3.7
O=C1C(Nc2ccccc2)=C(NS(=O)(=O)c2ccccc2)C(=O)c2ccccc21,15.7,0.2
COc1ccccc1N1CCN2c3ccccc3CC(C(=O)NC3CC3)C2C1 (configuration not stated),-0.2,-1.0
CCCC(=O)Nc1ccc2c(c1)CC(C(=O)NCc1ccc(F)cc1)CO2 (configuration not stated),-1.2,6.5
Clc1ccc(CSc2nc(NCc3ccco3)c3ccccc3n2)cc1,25.0,-8.2
CCOc1cccc(/C=C2\C(=O)Nc3ccc(Br)cc32)c1O,58.0*,-11.8
Cc1c(NC(=O)c2ccc([N+](=O)[O-])cc2)cccc1-c1nc2ncccc2o1,-1.5,-3.7
CCN1C(=O)c2cccnc2Sc2cc(NC(=O)c3ccc(F)c(F)c3)ccc21,5.4,-1.7
Fc1cccc(-c2nnc(Cc3nc(-c4ccccc4)no3)o2)c1,-8.9,-5.6
Cc1cc([N+](=O)[O-])ccc1NC(=O)C(Cl)(Cl)Cl,-2.3,-10.3
O=[N+]([O-])c1ccccc1CN1CCC(N2CCN(CCO)CC2)CC1,-4.0,2.1
Cn1cc2c3c(cccc31)CN(C(=O)c1cccc(Cl)c1)CC2,72.9*,-7.5
C#CCOc1ccc(/C=C2\C(=O)ON=C2C)cc1OCC,51.0*,-6.0
O=C1CCCC2=C1C(c1ccccc1)C1C(=O)c3ccccc3C1=N2 (configuration not stated),37.0,4.0
Cc1ccc(-c2ccc(CN3C(C)C(=O)N(Cc4cn(CCC5OCCO5)nn4)CCS3(=O)=O)cc2)cc1 (configuration not stated),-0.6,-3.6
O=C(NCCCn1ccnc1)C(=O)Nc1ccc(F)c(Cl)c1,69.9*,-1.9
SMILES,mHTT CaM bind,Pf apPOL block
CC(NCC(O)Cn1c2ccccc2c2ccccc21)C(=O)O (configuration not stated),3.8,-5.9
CCOCc1ccc(O)c2ncccc12,100.3*,-4.3
COc1ccc(-n2nc3c(c2NC(=O)/C=C/c2ccc(OC)c(OC)c2)CS(=O)(=O)C3)cc1,13.0,-1.8
CCCCCSc1nnc2c(n1)OC(c1cccnc1)Nc1ccccc1-2 (configuration not stated),6.0,-3.3
COc1ccc(C2CC(=O)Nc3n[nH]c(-c4ccc(Cl)cc4)c32)cc1OC (configuration not stated),4.8,-1.3
COc1ccc(S(=O)(=O)Nc2ccc(Cl)cc2)cc1,-5.8,-2.2
Cc1nc(N)sc1-c1csc(Nc2ccccn2)n1,87.0*,-6.1
COc1ccc(S(=O)(=O)n2nnc3ccccc32)c(C)c1,-2.0,18.7
N=c1n(Cc2ccccc2)c2ccccc2n1CC(O)COc1ccc(Cl)cc1 (configuration not stated),59.9*,7.2
COc1cc(/C=C2/C(=O)ON=C2C)ccc1OCCc1ccccc1,20.0,0.4
Cc1ccc(C2Cn3nnc(C(=O)N4CCC(C(=O)NC(C)C)CC4)c3CO2)cc1 (configuration not stated),-1.4,-1.9
COc1ccccc1CNC(=O)Cc1nc2nc(C)c(Cc3cccc(Cl)c3)c(C)n2n1,57.0*,-11.7
O=C(C1=C(O)C(=O)N(c2ncccn2)C1c1cccc(Br)c1)c1ccco1 (configuration not stated),33.2,-2.4
COc1ccc(C2=COC3(CCCN(C(=O)c4ccc(F)cc4)C3)C2)cc1 (configuration not stated),-3.8,-8.9
Cc1nc(-c2nnc(NC(=O)Cn3c(=O)oc4ccccc43)o2)cs1,97.9*,4.4
COc1ccc(C(CCN2CCOCC2)c2c(O)cc(OC)cc2OC)cc1 (configuration not stated),6.1,-8.4
Cc1ccccc1NC(=O)CN1CCOCC1,-3.7,-1.6
COc1ccc(N=C2NC(=O)CC(C(=O)Nc3cc(C(F)(F)F)ccc3Cl)S2)cc1 (configuration not stated),78.0*,-10.9
Clc1ccc(-c2cn3c(n2)CCC3)cc1Cl,38.0,-2.7
Cc1ccc(S(=O)(=O)c2cc3c(=O)n4ccccc4nc3n(Cc3ccccc3)c2=N)cc1,-7.0,-12.2
CC(Sc1nc2ccccc2[nH]1)c1ccccc1 (configuration not stated),-7.3,-5.7
COc1ccc(OC)c(NC(=O)CN2C(=O)NC3(CCC(C(C)(C)C)CC3)C2=O)c1 (configuration not stated),24.3,-4.7
COc1cccc(C2=NN3C(C2)c2cccc(OC)c2OC3c2cc(OC)c(OC)c(OC)c2)c1 (configuration not stated),48.0,-22.4
Cc1ccc2nc(-c3cccc([N+](=O)[O-])c3)[nH]c2c1,12.5,-3.1
O=C(CCCS(=O)(=O)c1ccc(Cl)cc1)Nc1ccc([N+](=O)[O-])cc1,0.0,-5.8
CC(C)CC(=O)N1CCCC(c2ccnc(Nc3ccccc3)n2)C1 (configuration not stated),70.8*,-2.0
